Measured values from PubChem BioAssay (NCATS).
Where “and” joins values, the source holds several entries; their conditions need not be identical. Identical values can stand only once. Inconclusive results are not listed. Where a call stands in place of a potency, no number is given. The source holds several records for some structures; these can differ, active in one and inactive in another. Calls of active or inactive are those of the source. Calls follow the shape of the dose curve; as a rule, active = well fitted curve in the direction sought with a large enough effect; inconclusive = small, poorly fitted or top-dose-only effect, or another doubt; inactive = no such curve, though single readings can be large; an effect the other way counts as inactive or inconclusive.

Tests used:
[1] = target: Cytochrome P450 3A7 (Homo sapiens) (UniProt P24462); assay: Cytochrome P450 family 3 subfamily A member 7 (CYP3A7) small molecule antagonists: luciferase biochemical qHTS assay (AID 1963596); also: nearly all actives have a fitted effect of over 40% in size
Cytochrome P450 3A7 (Homo sapiens), sequence (P24462 whole entry, looked up): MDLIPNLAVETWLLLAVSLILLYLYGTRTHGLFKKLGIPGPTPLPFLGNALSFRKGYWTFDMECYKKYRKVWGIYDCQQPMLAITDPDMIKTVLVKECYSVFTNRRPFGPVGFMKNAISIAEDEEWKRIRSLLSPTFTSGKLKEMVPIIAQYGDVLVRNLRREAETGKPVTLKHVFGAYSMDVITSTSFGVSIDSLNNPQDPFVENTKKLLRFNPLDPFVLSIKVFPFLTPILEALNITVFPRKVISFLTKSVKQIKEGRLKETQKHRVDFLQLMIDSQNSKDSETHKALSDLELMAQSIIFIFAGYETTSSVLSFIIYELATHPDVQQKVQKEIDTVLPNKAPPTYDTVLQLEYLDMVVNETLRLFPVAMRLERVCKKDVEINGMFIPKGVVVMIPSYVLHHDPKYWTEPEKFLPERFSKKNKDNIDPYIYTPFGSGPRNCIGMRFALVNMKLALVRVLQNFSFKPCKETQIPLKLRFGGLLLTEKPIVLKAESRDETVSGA
In short: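 Compounds were screened in qHTS format for interference with CYP3A7 turnover of a proluciferin substrate. Reactions ran 1 h at room temperature after NADPH regeneration solution was added, then luciferin product was detected by luminescence.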

[2] = Viability qHTS for spleen associated tyrosine kinase inhibitor (SYKi) naive MV4-11 cells (AID 1963823); also: nearly all actives have a fitted effect of over 40% in size; also: potency is read from the fitted curve at half-maximal effect
In short: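 SYKi-naive MV4-11 AML cells, 500 per well, were exposed to library compounds for 72 hr at 37 C, 5% CO2. Viability was then read by CellTiter-Glo luminescence after 10 min at room temperature.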

[3] = Viability qHTS for spleen associated tyrosine kinase inhibitor (SYKi) drug resistant MV4-11 cells (AID 1963824); also: nearly all actives have a fitted effect of over 35% in size; also: potency is read from the fitted curve at half-maximal effect
In short: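 SYK inhibitor-resistant MV4-11 AML cells, 500 per well, added to predispensed compounds and incubated 72 hr at 37 C, 5% CO2. Viability measured by CellTiter-Glo luminescence after 10 min at room temperature.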

[4] = Cellular viability qHTS for adrenocortical cancer (ACC) cell line SW-13 (AID 1963989); settings: SW-13 ACC cells viability, CellTiter-Glo, 48 h; activity (max response): stronger effect = lower value;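 also: cells grown in serum-free medium with ITS supplement; nearly all actives have a fitted effect of over 65% in size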
In short: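 48 h treatment, SW-13 in ITS/DMEM serum-free; doses up to 46 uM; readout CellTiter-Glo luminescence; curve fit four-parameter logistic.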

[5] = Cellular viability qHTS for adrenocortical cancer (ACC) cell line NCI-H295R (AID 1963990); also: nearly all actives have a fitted effect of over 60% in size
In short: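 Compound titrations (up to 46 uM final) are applied to NCI-H295R cultures for 48 h at 37C. Viable cell number is estimated by CellTiter-Glo signal, normalised to DMSO and doxorubicin controls.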

| SMILES | Potency [1] | Potency [2] | Potency [3] | activity (max response) [4] | Potency [5] | activity change, negative = inhibition [1] | viability (% of control) [2] | viability, % of control [3] | activity change, negative = viability loss [5] |
| --- | --- | --- | --- | --- | --- | --- | --- | --- | --- |
| C[N+](C)(C)CCOC(=O)CCC(=O)OCC[N+](C)(C)C | inactive | inactive | inactive | 11.2% (inactive) | inactive | – | – | – | – |
| O=C(O)[C@H](CC(=O)N1C[C@H]2CCCC[C@H]2C1)Cc1ccccc1 | inactive | inactive | inactive | 1.52% (inactive) | inactive | – | – | – | – |
| OCC(O)CN1CCN(c2ccccc2)CC1 (stereo not given) | inactive | 422 nM (active) and inactive | inactive | -5.47% (inactive) | inactive | – | – | – | – |
| CC(C)(Oc1ccc(C2CC2(Cl)Cl)cc1)C(=O)O (stereo not given) | inactive | inactive | inactive | 13.8% (inactive) and -14.2% (inactive) | inactive | – | – | – | – |
| CCn1ccc(NS(=O)(=O)c2ccc(N)cc2)nc1=O | inactive | inactive | inactive | 11.1% (inactive) | inactive | – | – | – | – |
| C[C@@H](O)[C@H]1C(=O)N2C(C(=O)O)=C(S[C@@H]3CN[C@H](C(=O)N(C)C)C3)[C@H](C)[C@H]12 | inactive | inactive | inactive | 7.3% (inactive) and 9.96% (inactive) | inactive | – | – | – | – |
| OC[C@@H](O)[C@H](O)[C@H](O)[C@@H](O)CO | inactive | 5.96 µM (active) | 3.35 µM (active) | 1.26% (inactive) and 9.11% (inactive) | inactive | – | – | – | – |
| C=CCn1c(=O)n([C@@H]2O[C@H](CO)[C@@H](O)[C@H]2O)c2nc(N)[nH]c(=O)c21 | inactive | inactive | inactive | 10.8% (inactive) | inactive | – | – | – | – |
| CC(=O)Oc1ccc(C)cc1 | inactive | inactive | inactive | 6.29% (inactive) | inactive | – | – | – | – |
| O=C(O)CCCC[P+](c1ccccc1)(c1ccccc1)c1ccccc1 | inactive | inactive | inactive | 2% (inactive) | inactive | – | – | – | – |
| Cc1scc2c1N(C(=O)CN1CCN(C)CC1)c1ccccc1NC2=O | inactive | inactive | inactive | 2.88% (inactive) | inactive | – | – | – | – |
| COC(=O)c1ccccc1C(=O)c1ccc(OCCN2CCCCC2)cc1 | inactive | inactive | inactive | -0.425% (inactive) | inactive | – | – | – | – |
| COC(=O)CCc1ccc(OCC(O)CNC(C)C)cc1 (stereo not given) | inactive | inactive | inactive | -6.6% (inactive) | inactive | – | – | – | – |
| NCCC(O)(P(=O)(O)O)P(=O)(O)O | inactive | inactive | inactive | 6.05% (inactive) | inactive | – | – | – | – |
| C[N+](C)(C)CC(O)CC(=O)[O-] (stereo not given) | inactive | inactive | inactive | -6.62% (inactive) | inactive | – | – | – | – |
| CC(NC(CCc1ccccc1)C(=O)O)C(=O)N1C(=O)N(C)CC1C(=O)O (stereo not given) | inactive | inactive | inactive | 6.3% (inactive) | inactive | – | – | – | – |
| O=c1cc[nH]c(=O)[nH]1 | inactive | inactive | inactive | 7.94% (inactive) | inactive | – | – | – | – |

| SMILES | Potency [1] | Potency [2] | Potency [3] | activity (max response) [4] | Potency [5] | activity change, negative = inhibition [1] | viability (% of control) [2] | viability, % of control [3] | activity change, negative = viability loss [5] |
| --- | --- | --- | --- | --- | --- | --- | --- | --- | --- |
| O=C1CC[C@H](C(=O)N2CCCCC2)N1 | inactive | inactive | inactive | -2.75% (inactive) | inactive | – | – | – | – |
| CCOC(=O)CN1CCCC1=O | inactive | inactive | inactive | 4.08% (inactive) | inactive | – | – | – | – |
| CC(=O)O[C@@H]1CC2C3CCc4cc(OC(=O)c5ccccc5)ccc4C3CCC2(C)[C@H]1OC(C)=O (stereo not given in full) | inactive | inactive | inactive | 3.65% (inactive) | inactive | – | – | – | – |
| O=C(O)Cc1csc(-c2ccc(Cl)cc2)n1 | inactive | inactive | inactive | -3.04% (inactive) | inactive | – | – | – | – |
| OC1C(O)C(O)C(O)C(O)C1O (stereo not given) | inactive | inactive | inactive | -3.11% (inactive) | inactive | – | – | – | – |
| C[C@H]1[C@H](NC(=O)/C(=N/OC(C)(C)C(=O)O)c2csc(N)n2)C(=O)N1S(=O)(=O)O (stereo in doubt) | inactive | inactive | inactive | 8.46% (inactive) | inactive | – | – | – | – |
| O=C(O)c1ccccc1S | inactive | inactive | inactive | 5.53% (inactive) | inactive | – | – | – | – |
| C=CCc1ccc(O)c(OC)c1 | inactive | inactive | inactive | 6.59% (inactive) | inactive | – | – | – | – |
| FC(F)(F)C(Cl)Br (stereo not given) | inactive | inactive | inactive | -8.02% (inactive) | inactive | – | – | – | – |
| COc1ccc2c(c1)c1c3n2CCN(C)C3=NCC1 | inactive | inactive | inactive | 0.0191% (inactive) | inactive | – | – | – | – |
| O=C(O)CN(CCOCCOCCN(CC(=O)O)CC(=O)O)CC(=O)O | – | – | – | -1% (inactive) | – | 3.38% [at 0.91 µM] (inactive) | 65.2% [at 0.588 µM] (inactive) | 96.9% [at 0.588 µM] (inactive) | -8.55% [at 0.587 µM] (inactive) |
| O=C(O)C1CCC1 | inactive | inactive | inactive | 11.6% (inactive) | inactive | – | – | – | – |
| CC(=O)N[C@@H](CS)C(=O)O | inactive | inactive | inactive | 15.1% (inactive) | inactive | – | – | – | – |
| O=c1ccn([C@@H]2O[C@H](CO)[C@@H](O)[C@H]2O)c(=O)[nH]1 | inactive | inactive | inactive | -5.6% (inactive) | inactive | – | – | – | – |
| Cc1c(C)c2c(c(C)c1OC(=O)c1cccnc1)CC[C@@](C)(CCC[C@H](C)CCC[C@H](C)CCCC(C)C)O2 | inactive | inactive | inactive | -0.414% (inactive) | inactive | – | – | – | – |
| CN(C)[C@@H]1C(=O)C(C(=O)NCN2CCCC2)=C(O)[C@@]2(O)C(=O)C3=C(O)c4c(O)cccc4[C@@](C)(O)C3C[C@@H]12 (stereo not given in full) | inactive | inactive | inactive | -7.75% (inactive) | inactive | – | – | – | – |
